# Measurements reported in ChEMBL document CHEMBL3433997, “St. Jude Leishmania screening dataset” (2016).
# Molecular target: Solute carrier family 2, facilitated glucose transporter member 1 (Homo sapiens) (UniProt P11166)
# Test: ST_JUDE_LEISH: Cytotoxicity at 2uM final concentration against transgenic Leishmania Mexicana promastigotes LmGLUT1 that are glucose transport deficient and complemented with the human glucose transporter GLUT1. Activity is measured by DNA content using SYBR green in vitro
# Format: functional
# Sequence of Solute carrier family 2, facilitated glucose transporter member 1 (Homo sapiens) (P11166 whole entry): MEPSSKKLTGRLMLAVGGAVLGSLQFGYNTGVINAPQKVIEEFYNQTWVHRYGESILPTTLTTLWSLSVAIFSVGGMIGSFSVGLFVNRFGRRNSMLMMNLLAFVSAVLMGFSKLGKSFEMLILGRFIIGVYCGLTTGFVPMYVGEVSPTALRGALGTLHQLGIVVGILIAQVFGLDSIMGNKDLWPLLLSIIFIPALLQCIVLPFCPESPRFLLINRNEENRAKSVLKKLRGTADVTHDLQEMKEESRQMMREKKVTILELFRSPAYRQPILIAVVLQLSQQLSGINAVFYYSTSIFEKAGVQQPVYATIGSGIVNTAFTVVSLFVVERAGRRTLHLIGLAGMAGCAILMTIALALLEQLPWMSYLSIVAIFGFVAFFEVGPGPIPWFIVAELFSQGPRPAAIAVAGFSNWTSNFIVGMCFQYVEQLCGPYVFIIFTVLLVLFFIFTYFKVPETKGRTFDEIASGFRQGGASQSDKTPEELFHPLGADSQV
row,SMILES,inhibition
1,CSc1cccc(NC(=O)c2cc3ccccc3oc2=O)c1,0.58%
2,CCN1CCN(CCNc2c3ccccc3nc3ccccc23)CC1,83.5%
3,CN(CCN(C)CC(O)c1ccc(Cl)c(Cl)c1)CC(O)c1ccc(Cl)c(Cl)c1 (stereo unspecified),11.5%
4,COCCNCc1ccc(-c2ccc(CNC3CCN(Cc4ccccc4)CC3)cc2)cc1,0.78%
5,Nc1cccc(CNCc2cccc(-c3csc(-c4nc5ccccc5[nH]4)c3)c2)c1,2.32%
6,O=C1CSc2ccc(CNC3CCN(CCc4c(Cl)cnc5ccc(Cl)cc45)CC3)nc2N1,0.88%
7,CCN(CC)CCN(Cc1ccc(-c2ccc(C(F)(F)F)cc2)cc1)C(=O)Cn1c(CCC2CCCCC2)nc(=O)c2ccccc21,0.48%
8,Oc1cc(NC[C@H]2CCC[C@@H]2NCc2cc(Br)cc(Br)c2)nc2ccccc12,2.99%
9,N#Cc1cccc(-c2nc(NCc3cccc(C(F)(F)F)c3)nn2-c2cccc(C(F)(F)F)c2)c1,1.68%
10,Nc1c2c(nc3ccc(C(=O)Nc4ccc(Br)cc4)cc13)CCCC2,5.71%
11,CCOc1cc(C(=O)NCCc2ccc(Cl)c(Cl)c2)ccc1-c1nc2cc(Cl)ccc2[nH]1,1.92%
12,Oc1ccc2ccccc2c1C=NNc1nc(=Nc2ccccc2)nc(N2CCOCC2)[nH]1,4.21%
13,Cc1ccc2[nH]c(C)cc(=NN=Cc3ccc(Cl)cc3)c2c1,-0.11%
14,Cc1c2c(nn1-c1ccccc1)C(c1ccccc1)N(c1ccccc1)C2=O (stereo unspecified),-0.43%
15,COc1ccc(CNc2nc(Nc3cccc(C#N)c3)nc(Nc3cccc(C#N)c3)n2)cc1Cl,3.25%
16,COc1cc(NC(=O)c2sc(-c3ccc(Cl)cc3)cc2NC(=O)c2cccnc2)ccc1OCCN1CCCC1,4.28%
17,CCOC(=O)C(CO)NC(=O)c1ccc([N+](=O)[O-])o1 (stereo unspecified),2.12%
18,Cc1[nH]c(C)c(-c2ccc(-c3ccc(C(F)(F)F)cc3C(F)(F)F)nc2)c(=O)c1Br,-0.49%
19,O=C(Nc1ccc(C(F)(F)F)cc1)NC1CCN(CCCCCNC(=O)C2CC2c2ccc(Cl)c(Cl)c2)CC1 (stereo unspecified),-1.45%
20,Cn1c(=O)c2cc(C(=O)NCCCN3CCCCCC3)sc2c2ccccc21,2.89%
21,CCc1ccnc2c(N3CCCC3=O)cc(C(=O)N[C@@H](Cc3ccccc3)[C@H](O)CNC3CCOCC3)cc12,3.63%
22,NC(=O)c1ccccc1Nc1nc(Nc2cc[nH]n2)ncc1Cl,6.52%
23,FC(F)(F)c1ccc2[nH]c(-c3ccc(-c4cccc(CNCCc5cccnc5)c4)s3)nc2c1,3.04%
24,CCn1c(-c2ccccc2)cc2nnc3ccccc3c21,6.68%
25,COc1ccc(C(=O)C2CCN(CCCCNC(=O)c3ccc(NC(=O)c4cc(Cl)cc(Cl)c4)cc3)CC2)cc1,3.02%
26,COc1cccc(NC(=O)Nc2cc(C)nc3ccccc23)c1,4.17%
